Measured values reported in the supplement of paper PMC10127200.
Counter-ions that a name gives are not always drawn.

Assays:
Experiment in all cases: Euclidean distance of Cell Painting phenotypic profile (signed KS, 77 features) to DMSO centroid (dimensionless distance); 5 or 10 uM (library dependent); higher = stronger phenotypic change vs DMSO (phenoactivity)
Details in all cases: 48 h
[1] = system: 786-O
Summary of the method: (§1)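 Five cancer lines, together with a healthy fibroblast line, received library compounds for 48 h at a library-dependent 10 or 5 uM and 0.1% DMSO final. Harmony then derived 77 features from confocal 20X images (9 fields/well) of the stained cells, scoring each as a signed Kolmogorov-Smirnov statistic against same-plate vehicle wells. After plate-position correction, correlation weighting and replicate averaging at the top dose, phenoactivity was taken as each profile's Euclidean distance to the median vehicle profile.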

[2] = system: A549
Summary of the method: as §1

[3] = system: DU145
Summary of the method: as §1

[4] = system: FB
Summary of the method: as §1

[5] = system: HEPG2
Summary of the method: as §1

[6] = system: OVCAR4
Summary of the method: as §1

SMILES | Euclidean distance [1] | Euclidean distance [2] | Euclidean distance [3] | Euclidean distance [4] | Euclidean distance [5] | Euclidean distance [6]
CC(C)(C)C(=O)Oc1ccc(S(=O)(=O)Nc2ccccc2C(=O)NCC(=O)O)cc1 [Sivelestat sodium tetrahydrate] | 0.925 | 0.568 | 1.32 | 1.57 | 0.892 | 1.28
OC(CCN1CCCC1)(c1ccccc1)C1CCCCC1 (stereo not drawn) [Procyclidine HCl] | 0.828 | 0.891 | 0.562 | 1.87 | 1.33 | 0.869
Cc1cnc(C(=O)N[C@H]2CCCCC/C=C\[C@@H]3C[C@@]3(C(=O)NS(=O)(=O)C3CC3)NC(=O)[C@@H]3C[C@@H](Oc4nc5ccccc5c5ccccc45)CN3C2=O)cn1 [Paritaprevir (ABT-450)] | 1.48 | 1.53 | 1.52 | 1.17 | 0.513 | 1.39
COC(=O)N(C)c1c(N)nc(-c2nn(Cc3ccccc3F)c3ncccc23)nc1N [Riociguat (BAY 63-2521)] | 1.1 | 0.74 | 0.825 | 1.34 | 0.598 | 0.876
CCOC(=O)Nc1ccc(NCc2ccc(F)cc2)nc1N [Flupirtine maleate] | 1.54 | 3.24 | 1.53 | 1.25 | 0.854 | 1.37
O=C1CN2Cc3c(ccc(Cl)c3Cl)N=C2N1 [Anagrelide HCl] | 0.871 | 0.869 | 0.905 | 1.18 | 1.01 | 1.53
Cn1cc(Nc2nccc(N3C[C@H]4CC[C@@H](C3)N4C(=O)[C@@H]3CC3(F)F)n2)cn1 | 1.66 | 1.31 | 0.715 | 2.16 | 0.594 | 3.68
O=C(NC1CCOCC1)c1ccc(-c2cc(-c3c[nH]nc3-c3ccccn3)ccn2)cc1 | 1.22 | 0.965 | 0.674 | 1.3 | 1.01 | 0.73
CN(C)CCCN1c2ccccc2Sc2ccc(C(F)(F)F)cc21 [Triflupromazine hydrochloride] | 1.77 | 1.63 | 1.6 | 2.36 | 1.76 | 1.47
CN[C@@H]1[C@H](O)[C@H](NC)[C@H]2O[C@@]3(O)C(=O)C[C@@H](C)O[C@H]3O[C@@H]2[C@H]1O [Spectinomycin HCl] | 0.726 | 0.814 | 1.28 | 1.21 | 0.977 | 1.02
C[C@@H]1CCO[C@H]2Cn3cc(C(=O)NCc4ccc(F)cc4F)c(=O)c(O)c3C(=O)N12 [Dolutegravir Sodium] | 0.603 | 0.757 | 0.904 | 0.594 | 0.621 | 0.881
CO[C@@H]1[C@@H](O[C@@H]2O[C@H](C)[C@@H](O[C@H]3C[C@@](C)(O)[C@@H](OC(=O)CC(C)C)[C@H](C)O3)[C@H](N(C)C)[C@H]2O)[C@@H](CC=O)C[C@@H](C)[C@@H](O)/C=C/C=C/C[C@@H](C)OC(=O)C[C@H]1OC(C)=O [Josamycin] | 1.22 | 1.07 | 0.712 | 1.59 | 1.01 | 1.06
CO/N=C(/C(=O)N[C@@H]1C(=O)N2C(C(=O)OCOC(=O)C(C)(C)C)=C(C)CS[C@H]12)c1csc(N)n1 [Cefetamet pivoxil hydrochloride] | 1.66 | 1.04 | 1.11 | 0.939 | 0.729 | 0.914
CCc1c(C)[nH]c2c1C(=O)C(CN1CCOCC1)CC2 (stereo not drawn) [Molindone hydrochloride] | 1.11 | 0.479 | 0.934 | 0.703 | 0.317 | 0.874
C[C@@H](O)[C@H]1C(=O)N2C(C(=O)O)=C(S[C@@H]3CN[C@H](C(=O)N(C)C)C3)[C@H](C)[C@H]12 [Meropenem Trihydrate] | 1.26 | 1.2 | 0.738 | 0.87 | 1.01 | 0.913
CC(C)(C)NC(=O)[C@H]1CC[C@H]2[C@@H]3CC[C@H]4NC(=O)C=C[C@]4(C)[C@H]3CC[C@]12C [Finasteride] | 1.26 | 0.717 | 0.682 | 0.871 | 0.391 | 1.18
CC(C)C(=O)OCC(=O)[C@@]12O[C@H](C3CCCCC3)O[C@@H]1C[C@H]1[C@@H]3CCC4=CC(=O)C=C[C@]4(C)[C@H]3[C@@H](O)C[C@@]12C [Ciclesonide] | 1.71 | 2.49 | 2.88 | 2.36 | 2.25 | 2.09
CN(C)CCn1nnnc1SCC1=C(C(=O)O)N2C(=O)[C@@H](NC(=O)Cc3csc(N)n3)[C@H]2SC1 [Cefotiam hydrochloride] | 1.2 | 1.06 | 0.774 | 0.93 | 0.739 | 0.935
CN(C)/N=N/c1[nH]cnc1C(N)=O [Dacarbazine] | 1.42 | 0.981 | 1.94 | 1.25 | 2.73 | 0.871
Nc1nc(/C(=C/CC(=O)O)C(=O)N[C@@H]2C(=O)N3C(C(=O)O)=CCS[C@H]23)cs1 [Ceftibuten dihydrate] | 1.22 | 0.568 | 1.24 | 1.2 | 1.17 | 0.987
COc1cc2ncnc(Nc3cccc(Cl)c3F)c2cc1OC(=O)N1CCN(C)C[C@H]1C | 1.15 | 2.05 | 1.72 | 1.4 | 0.691 | 1.33
CC(C)NCC(O)COc1ccc(CC(N)=O)cc1 (stereo not drawn) [Atenolol] | 1.33 | 0.613 | 0.819 | 0.889 | 1.22 | 0.667
NC(=O)NCCC[C@H](N)C(=O)O [L-Citrulline] | 1.08 | 0.895 | 1.37 | 0.916 | 1.27 | 0.761
CONC(=O)c1ccccc1Nc1cc(Nc2cc(C)nn2C(C)C)ncc1Cl | 1.35 | 1.28 | 1.33 | 2.01 | 0.825 | 1.5

SMILES | Euclidean distance [1] | Euclidean distance [2] | Euclidean distance [3] | Euclidean distance [4] | Euclidean distance [5] | Euclidean distance [6]
Nc1ncnc2c1ncn2[C@@H]1O[C@H](CO)[C@@H](O)[C@@H]1O [Vidarabine monohydrate] | 0.895 | 1.22 | 0.966 | 0.665 | 1.66 | 1.18
CC(=O)Oc1ccc(C(c2ccc(OC(C)=O)cc2)c2ccccn2)cc1 [Bisacodyl] | 1.2 | 1.2 | 0.531 | 3.08 | 0.712 | 1.41
CC(NCCC(c1ccccc1)c1ccccc1)c1ccccc1 (stereo not drawn) [Fendiline hydrochloride] | 1.96 | 2.16 | 1.45 | 1.24 | 2.42 | 1.41
C[C@]12CC[C@@H]3c4ccc(O)cc4CC[C@H]3[C@@H]1CC[C@@H]2OC(=O)CCC1CCCC1 [Estradiol Cypionate] | 1.29 | 1.56 | 1.4 | 1.23 | 0.84 | 1.34
CO[C@H]1/C=C/O[C@@]2(C)Oc3c(C)c(O)c4c(O)c(c(/C=N/N5CCN(C)CC5)c(O)c4c3C2=O)NC(=O)/C(C)=C\C=C\[C@H](C)[C@H](O)[C@@H](C)[C@@H](O)[C@@H](C)[C@H](OC(C)=O)[C@@H]1C [Rifampin] | 1.56 | 0.64 | 1.44 | 1.36 | 2.28 | 1.14
CCOC(=O)C1=C[C@@H](OC(CC)CC)[C@H](NC(C)=O)[C@@H](N)C1 [Oseltamivir phosphate] | 0.628 | 0.678 | 0.967 | 1.19 | 0.883 | 1.1
CC(C)(CO)[C@@H](O)C(=O)NCCC(=O)NCCSSCCNC(=O)CCNC(=O)[C@H](O)C(C)(C)CO [D-Pantethine] | 1.1 | 1.2 | 0.679 | 1 | 0.969 | 1.35
O=C(O)/C=C/c1cnc[nH]1 [Urocanic acid] | 1.13 | 0.682 | 0.798 | 0.718 | 0.554 | 1.26
CNCCC=C1c2ccccc2CCc2ccccc21 [Nortriptyline hydrochloride] | 1.69 | 1.13 | 1.37 | 1.82 | 1.8 | 1.69
C[C@H](NC(=O)Cc1cc(F)cc(F)c1)C(=O)N[C@H](C(=O)OC(C)(C)C)c1ccccc1 | 1.92 | 1.48 | 1.11 | 0.913 | 1.57 | 1.26
O=C(OCC(O)CO)c1ccccc1Nc1ccnc2cc(Cl)ccc12 (stereo not drawn) [Glafenine HCl] | 1.07 | 0.79 | 0.824 | 1.52 | 0.968 | 1.04
CCOc1ccc2c(c1)C(C)=CC(C)(C)N2 [Ethoxyquin] | 0.933 | 1.17 | 0.847 | 1.62 | 0.54 | 1.95
CCn1c(=O)c(-c2cc(NC(=O)Nc3ccccc3)c(F)cc2Br)cc2cnc(NC)cc21 [Ripretinib (DCC-2618)] | 2.86 | 3.27 | 2.91 | 3.89 | 2.27 | 3.18
C#C[C@]1(O)CC[C@H]2[C@@H]3CCC4=CC(=O)CC[C@@H]4[C@H]3C(=C)C[C@@]21CC [Etonogestrel] | 0.851 | 0.713 | 0.98 | 1.21 | 0.628 | 1.03
O=c1[nH]c2ccccc2n1CCN1CCN(c2cccc(C(F)(F)F)c2)CC1 [Flibanserin] | 1.14 | 1.22 | 0.833 | 1.07 | 0.806 | 1.35
COc1ccc(C(=O)Nc2sc3c(c2C(N)=O)CCCC3)cc1OC | 1.04 | 2.61 | 1.02 | 0.845 | 0.747 | 2.82
O=C1C[C@@H](c2ccc(O)cc2)Oc2cc(O)cc(O)c21 [Naringenin] | 0.882 | 1.06 | 0.744 | 1.06 | 0.936 | 1.11
CCCNC(C)C(=O)Nc1ccccc1C (stereo not drawn) [Prilocaine] | 1.25 | 0.85 | 0.708 | 1.93 | 0.648 | 0.974
O=c1c2ccccc2oc2ccccc12 [Xanthone] | 1 | 1.28 | 1.24 | 1.02 | 0.607 | 1.14
CCN(CC)CC(=O)Oc1ccc(NC(C)=O)cc1 [Propacetamol hydrochloride] | 1.3 | 0.77 | 1.22 | 0.897 | 1.14 | 1.47
C[N+](C)(C)NCCC(=O)[O-] [Mildronate] | 1.41 | 1.05 | 1.05 | 1.1 | 0.54 | 0.82
O=C1OC(c2ccc(O)cc2)(c2ccc(O)cc2)c2ccccc21 [Phenolphthalein] | 1.6 | 0.655 | 1.35 | 0.979 | 0.6 | 1.49
CC[N+](CC)(CC)CC [Tetraethylammonium bromide] | 1.58 | 0.816 | 0.857 | 0.968 | 1.11 | 0.715
Cc1onc(-c2ccccc2)c1C(=O)N[C@@H]1C(=O)N2[C@@H]1SC(C)(C)[C@@H]2C(=O)O [Oxacillin sodium monohydrate] | 1.39 | 1.09 | 1.47 | 1.11 | 0.665 | 1.37
